Experimental data reported in the supplement of paper PMC6555819.

Assays:
Test in all cases: PBM binding z-score (relative to random genomic background probes); higher = stronger binding; sequences stand for … in GC…GCGATTGACAGCGTAGAATGAAGG
[1] = test system: FXR:RXRa (NR concentration 270 nM, RXRa partner concentration 90 nM)
Outline: (§1)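 Ligand-free nuclear receptor dimers were bound for 1 h to custom Agilent 4×180K protein-binding microarrays. Detection used antibodies against each partner (one per run). Binding z-scores rest on regression-normalized fluorescence, with random background probes as the reference.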

[2] = test system: LXRa:RXRa (NR concentration 270 nM, RXRa partner concentration 90 nM)
Outline: as §1

[3] = test system: LXRa homodimer (NR concentration 270 nM)
Outline: as §1

[4] = test system: LXRb:RXRa (NR concentration 270 nM, RXRa partner concentration 90 nM)
Outline: as §1

[5] = test system: LXRb homodimer (NR concentration 270 nM)
Outline: as §1

[6] = test system: PPARa:RXRa (NR concentration 270 nM, RXRa partner concentration 90 nM)
Outline: as §1

[7] = test system: PPARg:RXRa (NR concentration 180 nM, RXRa partner concentration 90 nM)
Outline: as §1

[8] = test system: PPARg:RXRa 270nM:90nM, anti-RXR (NR concentration 270 nM, RXRa partner concentration 90 nM)
Outline: as §1

[9] = test system: PPARg:RXRa 30nM:10nM, anti-RXR (NR concentration 30 nM, RXRa partner concentration 10 nM)
Outline: as §1

[10] = test system: PPARg:RXRa 90nM:30nM, anti-RXR (NR concentration 90 nM, RXRa partner concentration 30 nM)
Outline: as §1

[11] = test system: PPARg:RXRa DBDmut IVT, anti-RXR (DBD mutation: RXRa K156A/R161A, NR concentration 270 nM, RXRa partner concentration 90 nM)
Outline: as §1

[12] = test system: PPARg:RXRa IVT, anti-PPARg (NR concentration 270 nM, RXRa partner concentration 90 nM)
Outline: as §1

[13] = test system: PPARg DBDmut:RXRa IVT, anti-PPARg (DBD mutation: PPARg1 K132A/R137A, NR concentration 270 nM, RXRa partner concentration 90 nM)
Outline: as §1

[14] = test system: PPARg DBDmut IVT, anti-PPARg (DBD mutation: PPARg1 K132A/R137A, NR concentration 270 nM)
Outline: as §1

[15] = test system: PPARg homodimer (NR concentration 180 nM)
Outline: as §1

[16] = test system: PXR:RXRa (NR concentration 270 nM, RXRa partner concentration 90 nM)
Outline: as §1

[17] = test system: PXR homodimer (NR concentration 270 nM)
Outline: as §1

[18] = test system: RARa:RXR (NR concentration 270 nM, RXRa partner concentration 90 nM)
Outline: as §1

[19] = test system: RARa homodimer (NR concentration 270 nM)
Outline: as §1

[20] = test system: RARb:RXRa (NR concentration 270 nM, RXRa partner concentration 90 nM)
Outline: as §1

Row | Sequence | PBM binding z-score [1] | PBM binding z-score [2] | PBM binding z-score [3] | PBM binding z-score [4] | PBM binding z-score [5] | PBM binding z-score [6] | PBM binding z-score [7] | PBM binding z-score [8] | PBM binding z-score [9] | PBM binding z-score [10] | PBM binding z-score [11] | PBM binding z-score [12] | PBM binding z-score [13] | PBM binding z-score [14] | PBM binding z-score [15] | PBM binding z-score [16] | PBM binding z-score [17] | PBM binding z-score [18] | PBM binding z-score [19] | PBM binding z-score [20]
1 | ACTTACGGGTCAACGAGGTTATATCACGCGTATA | 6.93 | 5.07 | 1.5 | 4.54 | 1.09 | 5.82 | 5.28 | 4.92 | 2.11 | 3.79 | 2.95 | 3.92 | 0.992 | 1.71 | 2.52 | 5.03 | 3.3 | 4.76 | 0.919 | 4.28
2 | CCTGCTAGGTCATGCTCAGCTAATCTACAGTATG | 3.21 | 2.16 | -0.266 | 1.38 | -0.112 | 2.99 | 1.9 | 2.36 | 0.444 | 1.35 | 4.78 | 3.37 | 0.405 | 0.309 | 0.827 | 0.957 | -0.979 | 2.05 | -0.229 | 3.75
3 | GCAGACAGGTGAAACGCAGGTAACTCCGGGTGGC | -0.276 | 0.017 | -0.496 | -0.36 | -1.37 | 0.805 | 0.312 | 0.0906 | -0.41 | -0.188 | 0.8 | 0.556 | 0.467 | -0.826 | -0.848 | -0.493 | -0.692 | 0.064 | -0.954 | 0.484
4 | CCTTACGGGTCAAAGTTATAGCACGGGTGGTACG | 6.21 | 3.95 | 0.182 | 3.42 | 0.711 | 5.06 | 5.04 | 5.46 | 2.56 | 4.63 | 1.88 | 3.45 | 0.255 | 0.0478 | 2.1 | 3.35 | 0.317 | 4.38 | 1 | 3.7
5 | CCTGCTAGGTAATGGTCAGCTAATCTACAGTATG | -0.151 | -0.438 | -0.575 | -0.764 | -0.48 | -0.344 | -0.182 | -0.104 | -0.225 | -0.424 | 1.12 | 0.132 | -0.293 | -0.811 | -0.722 | -0.534 | -0.524 | -0.39 | 0.217 | 0.113
6 | ATCGAAAGCTCGACGAGGTGAGTATACACCGTTT | -0.406 | -0.524 | -0.742 | -0.456 | -0.163 | -0.348 | 0.614 | -0.448 | 0.105 | -0.367 | -0.441 | 0.00949 | 0.478 | 0.316 | -0.162 | -0.321 | -0.326 | -0.226 | -0.876 | -0.148
7 | CAAACTAGGTCACAGAGGTAAAAGTCCGTGCGTA | 4.42 | 3.37 | 0.644 | 2.58 | 0.501 | 5.38 | 9.21 | 7.63 | 5.5 | 7.27 | 8.62 | 8.89 | 3.39 | 1.6 | 2.55 | 2.53 | 0.79 | 3.47 | 0.948 | 4.35
8 | TCTGCGAGGTCAGTTGGTCAGCTAACGAGCTGCC | 4.64 | 3.16 | 0.00554 | 2.69 | 1.26 | 3.99 | 2.69 | 3.5 | 1.59 | 2.61 | 1.99 | 3.25 | 2.02 | 0.235 | 1 | 2.88 | 0.146 | 2.68 | -0.6 | 4.51
9 | TAGCCTAGGTCATGCGGGCTAGTATAGTGTCGGC | 3.65 | 2.96 | 0.103 | 1.54 | -0.594 | 3.43 | 2.07 | 2.14 | 0.00724 | 0.957 | 1.62 | 2.81 | -0.158 | -0.27 | 0.331 | 1.07 | -0.632 | 1.97 | -0.868 | 3.86
10 | ATACCAAGATGATCGTGAGGTCGTTGATACTAAC | 1.11 | 0.576 | 0.456 | 0.892 | 0.0732 | 0.598 | 0.48 | -0.158 | 0.129 | -0.00184 | 0.165 | 0.114 | 0.181 | 0.947 | 0.378 | 1.67 | 1.32 | 1.35 | 0.361 | 0.547
11 | TATACAGGGTAAAAGGCCAGAGTACGAATGTCGA | 0.526 | 0.732 | 0.094 | 0.483 | 0.559 | 2.02 | 3.63 | 4.11 | 2.26 | 3.82 | 1.68 | 2.88 | 1.57 | 1.04 | 1.27 | 0.286 | 0.409 | 0.32 | 0.622 | 1.85
12 | TGAATGAGGTTATCAGATCAGGGAACGTTGCAAA | 1.75 | 1.5 | -0.39 | 1.18 | -0.266 | 3.2 | 1.74 | 2.18 | 0.777 | 1.28 | 1.59 | 2.2 | 0.55 | -0.0543 | 1.69 | 0.942 | -0.255 | 1.45 | -0.892 | 1.44
13 | TTACCATGGTGAAAGGTCGTTGATGCACGCCTTG | 1.54 | 1.93 | 0.41 | 2.22 | -0.316 | 4.04 | 5.88 | 6.89 | 5.62 | 8.01 | 0.72 | 2.89 | 0.347 | -0.209 | 0.983 | 2.74 | 0.676 | 3.2 | -0.159 | 1.94
14 | CTCGAAAGGTCGGTTGAGGTGAGGATACGGATAA | 3.07 | 1.84 | -0.0492 | 1.43 | -0.104 | 2.68 | 0.677 | 1.09 | 0.294 | 1.02 | -0.21 | 1.07 | 0.312 | -0.445 | 1.24 | 3.06 | 0.154 | 2.64 | 0.262 | 3.18
